Test results taken from PubChem BioAssay.
The source made the active and inactive calls.

Assays:
[1] = binders of probe aFSTL3 on microarray, primary screen, stem cell growth factor project, biochemical, small-molecule microarray, fluorescence 635/667 (AID 1064); details: higher = more signal;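 also: measures binding of the biotinylated anti-FSTL3 antibody to printed compounds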
[2] = binders from COS7 lysate, DM2A8 probe, primary screen, torsin A project, cell lysate, small-molecule microarray, fluorescence 635/667 (AID 1065); details: higher = more signal, COS7 lysate expressing mutant human TOR1A
[3] = binders of probe aFGF2 on microarray, primary screen, stem cell growth factor project, biochemical, small-molecule microarray, fluorescence 635/667 (AID 1067); details: higher = more signal;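 also: measures binding of biotinylated aFGF2 protein to printed compounds on slides; z-score merges feature fluorescence and signal-to-noise across triplicate slides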
[4] = binders of probe aFGF10 on microarray, primary screen, stem cell growth factor project, biochemical, small-molecule microarray, fluorescence 635/667 (AID 1071); details: higher = more signal;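 also: score merges 667 nm spot intensity and signal to noise from triplicate slides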
[5] = target: Neurogenic locus notch homolog protein 2 (Homo sapiens) (UniProt Q04721); assay: Notch2 binders on small-molecule microarrays, primary screen, biochemical, small-molecule microarray, 635 nm fluorescence, stem cell growth factors (AID 1073); details: Notch2 binding, higher = more signal
Neurogenic locus notch homolog protein 2 (Homo sapiens), sequence (Q04721 whole entry, looked up, canonical isoform): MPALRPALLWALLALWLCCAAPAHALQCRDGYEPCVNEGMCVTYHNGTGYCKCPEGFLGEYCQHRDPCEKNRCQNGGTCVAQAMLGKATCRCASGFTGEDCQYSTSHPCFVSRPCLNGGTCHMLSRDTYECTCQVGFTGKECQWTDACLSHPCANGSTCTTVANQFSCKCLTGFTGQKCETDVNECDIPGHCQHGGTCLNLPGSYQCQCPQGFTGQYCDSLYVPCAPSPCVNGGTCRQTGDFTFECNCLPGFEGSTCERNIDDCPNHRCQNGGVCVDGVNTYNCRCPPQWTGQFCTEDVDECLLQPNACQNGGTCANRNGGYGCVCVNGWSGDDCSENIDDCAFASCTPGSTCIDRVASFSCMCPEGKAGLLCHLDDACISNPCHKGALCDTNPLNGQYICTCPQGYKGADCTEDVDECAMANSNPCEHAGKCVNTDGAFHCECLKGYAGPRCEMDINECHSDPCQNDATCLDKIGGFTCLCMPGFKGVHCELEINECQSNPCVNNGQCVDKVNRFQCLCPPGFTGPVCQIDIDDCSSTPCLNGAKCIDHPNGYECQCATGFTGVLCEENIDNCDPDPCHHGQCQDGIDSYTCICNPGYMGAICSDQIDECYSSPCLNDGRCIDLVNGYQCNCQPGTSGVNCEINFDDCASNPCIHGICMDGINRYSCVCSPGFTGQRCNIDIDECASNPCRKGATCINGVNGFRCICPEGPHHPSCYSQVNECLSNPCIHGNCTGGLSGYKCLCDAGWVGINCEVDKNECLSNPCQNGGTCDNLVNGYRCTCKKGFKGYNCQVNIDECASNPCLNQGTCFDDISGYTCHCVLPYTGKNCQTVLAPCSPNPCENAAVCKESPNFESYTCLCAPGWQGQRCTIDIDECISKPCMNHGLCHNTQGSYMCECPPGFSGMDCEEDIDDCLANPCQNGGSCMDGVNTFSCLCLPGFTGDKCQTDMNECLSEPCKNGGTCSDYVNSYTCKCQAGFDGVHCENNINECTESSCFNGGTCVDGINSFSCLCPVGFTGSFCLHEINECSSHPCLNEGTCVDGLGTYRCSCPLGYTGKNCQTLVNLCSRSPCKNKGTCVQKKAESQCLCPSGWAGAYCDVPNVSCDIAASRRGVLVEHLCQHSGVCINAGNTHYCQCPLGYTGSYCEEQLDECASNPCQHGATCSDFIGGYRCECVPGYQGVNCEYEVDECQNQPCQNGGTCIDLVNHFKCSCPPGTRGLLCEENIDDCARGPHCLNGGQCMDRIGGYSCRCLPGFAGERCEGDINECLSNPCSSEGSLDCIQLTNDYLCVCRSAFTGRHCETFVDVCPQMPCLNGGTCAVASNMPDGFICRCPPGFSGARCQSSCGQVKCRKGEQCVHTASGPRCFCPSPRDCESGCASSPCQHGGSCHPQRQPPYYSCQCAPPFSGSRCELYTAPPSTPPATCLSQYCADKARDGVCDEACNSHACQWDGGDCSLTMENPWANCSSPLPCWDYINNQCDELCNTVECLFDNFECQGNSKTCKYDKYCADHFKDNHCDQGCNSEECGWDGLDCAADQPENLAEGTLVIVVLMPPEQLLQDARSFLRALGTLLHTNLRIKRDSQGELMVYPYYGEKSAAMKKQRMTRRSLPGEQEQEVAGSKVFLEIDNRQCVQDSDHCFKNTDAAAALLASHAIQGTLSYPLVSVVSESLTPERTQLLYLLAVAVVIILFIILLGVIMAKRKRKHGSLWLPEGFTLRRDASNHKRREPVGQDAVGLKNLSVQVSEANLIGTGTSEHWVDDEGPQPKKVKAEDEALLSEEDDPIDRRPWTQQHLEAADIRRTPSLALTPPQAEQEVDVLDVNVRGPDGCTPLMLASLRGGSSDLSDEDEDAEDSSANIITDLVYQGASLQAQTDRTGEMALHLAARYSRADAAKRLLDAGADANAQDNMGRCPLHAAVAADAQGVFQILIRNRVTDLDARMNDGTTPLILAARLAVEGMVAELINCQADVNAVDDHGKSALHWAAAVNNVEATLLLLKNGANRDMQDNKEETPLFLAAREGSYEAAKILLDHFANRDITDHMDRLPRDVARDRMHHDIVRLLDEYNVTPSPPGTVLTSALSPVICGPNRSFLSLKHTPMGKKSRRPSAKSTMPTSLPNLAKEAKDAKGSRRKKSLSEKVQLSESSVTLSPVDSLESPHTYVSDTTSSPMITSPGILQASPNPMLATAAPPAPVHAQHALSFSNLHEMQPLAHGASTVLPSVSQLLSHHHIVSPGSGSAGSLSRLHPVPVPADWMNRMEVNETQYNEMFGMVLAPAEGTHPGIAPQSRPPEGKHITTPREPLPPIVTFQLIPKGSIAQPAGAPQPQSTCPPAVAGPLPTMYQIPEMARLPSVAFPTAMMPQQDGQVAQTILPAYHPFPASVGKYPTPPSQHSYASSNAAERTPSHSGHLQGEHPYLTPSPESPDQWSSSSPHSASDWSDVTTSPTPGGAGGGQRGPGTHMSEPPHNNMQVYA

[6] = target: Pro-neuregulin-1, membrane-bound isoform (Homo sapiens) (UniProt Q02297); assay: NRG1 binders on small-molecule microarrays, primary screen, psychiatric disease protein project, biochemical, small-molecule microarray, fluorescence 635/667 (AID 1075); details: NRG1 binding, 635 nm fluorescence, higher = more signal;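 also: score combines 667 nm spot fluorescence with signal to noise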
Pro-neuregulin-1, membrane-bound isoform (Homo sapiens), sequence (Q02297 whole entry, looked up, the tested form may be a part, canonical isoform): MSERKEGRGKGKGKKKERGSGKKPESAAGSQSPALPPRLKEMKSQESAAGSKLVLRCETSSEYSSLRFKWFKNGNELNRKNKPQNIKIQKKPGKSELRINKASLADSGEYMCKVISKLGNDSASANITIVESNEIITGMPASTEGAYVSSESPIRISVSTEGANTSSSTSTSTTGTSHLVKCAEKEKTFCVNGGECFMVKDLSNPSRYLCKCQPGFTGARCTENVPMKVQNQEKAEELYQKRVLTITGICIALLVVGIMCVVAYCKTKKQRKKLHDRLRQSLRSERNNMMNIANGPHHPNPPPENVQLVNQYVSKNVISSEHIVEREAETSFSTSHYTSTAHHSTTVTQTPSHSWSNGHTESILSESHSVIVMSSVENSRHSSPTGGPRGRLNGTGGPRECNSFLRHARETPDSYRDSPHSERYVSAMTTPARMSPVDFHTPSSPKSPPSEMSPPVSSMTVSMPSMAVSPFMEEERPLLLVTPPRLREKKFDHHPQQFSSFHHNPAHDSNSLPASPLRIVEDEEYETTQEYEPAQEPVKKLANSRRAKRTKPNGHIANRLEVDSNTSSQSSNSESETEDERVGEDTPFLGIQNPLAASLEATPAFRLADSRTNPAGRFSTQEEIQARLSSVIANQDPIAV

[7] = tested on: Neuregulin-1 EGF-like domain; assay: binders of neuregulin-1 EGF-like domain, primary screen, biochemical, small-molecule microarray, 635 nm fluorescence (AID 1081); details: small-molecule microarray binding, higher = more signal;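 also: binding of the protein to compounds printed on small-molecule microarray slides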
[8] = FRG1 promoter luciferase signal modulators, primary screen, FRG1 inhibition for FSHD, cell-based, C2C12 myotubes, firefly/Renilla luciferase, luminescence (AID 1084); details: higher = more signal, called active from +8 up or from −8 down
[9] = binders of probe aFST on microarray, primary screen, stem cell growth factor project, biochemical, small-molecule microarray, fluorescence 635/667 (AID 1086); details: higher = more signal;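 also: score merges 667 nm fluorescence with signal-to-noise of each printed compound spot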
[10] = binders of probe aHhip on microarray, primary screen, stem cell growth factor project, biochemical, small-molecule microarray, fluorescence 635/667 (AID 1087); details: higher = more signal;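 also: score merges spot fluorescence at 667nm with spot signal to noise ratio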

Row | SMILES | composite z-score [1] | composite z-score [2] | composite z-score [3] | composite z-score [4] | composite z-score [5] | composite z-score [6] | composite z-score [7] | z-score [8] | composite z-score [9] | composite z-score [10]
1 | CC(C)C[C@@H]1NC(=O)[C@@H]2C[C@H](C(=O)NCCCC[N+](C)(C)C)[C@H](c3ccc(O)cc3)N2C1=O | -0.358 | 1.4 | -0.116 | 0.639 | 0.113 | 1.54 | 1.32 | 0.53 (inactive) | 0.221 | 0.319
2 | COCCOC(=O)N1C(=O)[C@@]2(c3cc(C#CCC(C(=O)OC)C(=O)OC)ccc31)[C@H](C(N)=O)[C@H]1C(=O)O[C@H](c3ccccc3)[C@H](c3ccccc3)N1[C@@H]2c1ccc(OCCO)cc1 | -0.231 | 0.787 | 0.0001 | 0.906 | 1.34 | 1.19 | 1.23 | 0.789 (inactive) | 0.111 | -0.249
3 | COC(=O)[C@@]1(Cc2ccccc2)[C@H]2c3cc(C(=O)N4CCCC4)n(Cc4ccc(C(F)(F)F)nc4)c3C[C@H]2CN1C(=O)c1ccccc1 | 0.356 | 1.74 | 0.237 | 0.747 | 1.54 | 1.98 | 1.37 | 0.419 (inactive) | 2.11 | 0.0858
4 | CCOC(=O)C1=C[C@@H](C(C)(C)C)N(S(=O)(=O)c2ccc(C)cc2)[C@H]1c1ccccc1Cl | 0.284 | 0.534 | 0.122 | 0.624 | 1.61 | 1.25 | 1.14 | -2.24 (inactive) | 1.07 | 0.0401
5 | O=C1N(Cc2ccccc2)c2ccccc2[C@H]2OC(c3ccc(OCCCO)cc3)=N[C@@]12Cc1ccccc1 | 0.85 | 0.205 | 0.202 | 0.862 | 0.45 | 0.924 | 1.3 | -1.69 (inactive) | 1.03 | 0.115
6 | C=CC[C@]1(C(=O)NCc2ccccc2)COC(c2ccc(OCCCO)cc2)=N1 | 2.17 | 2.12 | -0.008 | -0.588 | -0.813 | 1.09 | 0.521 | 0.235 (inactive) | 0.946 | -0.335
7 | CCOC(=O)C1=CC[C@@H](c2ccccc2)N(S(=O)(=O)c2ccc(C)cc2)[C@H]1C#N | -0.18 | -0.0196 | -0.0381 | 0.848 | 1.25 | 0.741 | 1.29 | 1.04 (inactive) | 1.1 | -0.191
8 | COCCOC(=O)N1C(=O)[C@@]2(c3cc(C#CC4(O)CCCCCC4)ccc31)[C@H](c1ccc(OCCO)cc1)N1[C@H](c3ccccc3)[C@H](c3ccccc3)OC(=O)[C@H]1[C@@H]2C(N)=O | -0.392 | 0.96 | 0.014 | 1.05 | 0.96 | 1.32 | 1.14 | 0.11 (inactive) | 0.48 | -0.0645
9 | C[N+](C)(C)CCCCCCNC(=O)[C@@H]1C[C@@H]2C(=O)N[C@@H](Cc3ccccc3)C(=O)N2[C@@H]1c1ccc(O)cc1 | -0.283 | 1.18 | -0.0138 | 0.33 | 0.581 | 1.73 | 1.03 | 2.56 (inactive) | 0.957 | 0.0373
10 | O=C1C2C=CC(C(O)c3ccc([N+](=O)[O-])cc3)N(Nc3ccccc3)C2C(=O)N1c1ccccc1 (stereo not given) | -0.228 | 0.0467 | 0.0589 | -0.115 | 1.4 | 1.07 | 1.25 | -0.699 (inactive) | 0.564 | 0.211
11 | COCC(=C=CC[C@@H](O)c1ccc(OCCO)cc1)C[C@@H](O)COCc1ccccc1 | 0.158 | -0.187 | -0.015 | 0.734 | 0.726 | 1.11 | 1.07 | -1.1 (inactive) | 0.543 | 0.111
12 | COc1ccc(C(O)C2C=CC3C(=O)N(C)C(=O)C3N2Nc2ccc([N+](=O)[O-])cc2[N+](=O)[O-])cc1OCc1ccccc1 (stereo not given) | -0.0125 | 0.216 | 0.258 | 0.975 | 1.6 | 0.875 | 1.27 | 0.37 (inactive) | 1.04 | -0.0296
13 | COCCOC(=O)N1C(=O)[C@@]2(c3cc(C#CCCO)ccc31)[C@H](C(=O)N1CCc3cc(OC)c(OC)cc3C1)[C@H]1C(=O)O[C@H](c3ccccc3)[C@H](c3ccccc3)N1[C@@H]2c1ccccc1OCCO | -0.327 | 0.255 | -0.0336 | 1 | 1.47 | 0.317 | 1.19 | -0.742 (inactive) | 0.0205 | -0.111
14 | C[C@H]1NC(=O)C([C@@H](C)OCc2ccccc2)NC(=O)[C@@]23C(=O)N[C@@H](Cc4ccccc4)C2[C@H](C)[C@@]2(C)O[C@H]2C3/C=C/C/C=C\CNC1=O (stereo not given in full) | -0.265 | 0.0677 | -0.183 | 0.817 | -0.363 | -0.341 | 0.989 | 0.493 (inactive) | -0.407 | -0.0324
15 | CCCC=C(CCC)[C@@H](NC(=O)c1ccco1)c1ccc(C(=O)OC)cc1 | 0.0801 | 0.127 | 0.209 | 0.72 | 1.52 | 1.65 | 1.2 | 0.467 (inactive) | 0.594 | -0.0507
16 | C=C(COC)C(=O)CC[C@@H](OC(=O)c1cccnc1)c1cccc(OCCO)c1 | 0.0424 | 0.759 | -0.0332 | 0.455 | -0.0967 | 0.851 | 0.762 | 0.587 (inactive) | 0.532 | -0.171

Row | SMILES | composite z-score [1] | composite z-score [2] | composite z-score [3] | composite z-score [4] | composite z-score [5] | composite z-score [6] | composite z-score [7] | z-score [8] | composite z-score [9] | composite z-score [10]
17 | CC(C)C(=C=CC[C@@H](O)c1ccc(OCCO)cc1)CCO | -0.226 | -0.0605 | -0.128 | 0.127 | -0.0765 | 0.346 | 0.402 | 0.0636 (inactive) | -0.315 | 0.0505
18 | COc1cc(OC)c(C(O)C2C=CC3C(=O)N(c4ccccc4)C(=O)C3N2Nc2ccccc2F)cc1Br (stereo not given) | 0.0776 | 0.948 | 0.0619 | 0.61 | 1.44 | 1.74 | 1.25 | 0.0172 (inactive) | 1.53 | -0.0088
19 | CCCC=C(CCC)[C@@H](NS(=O)(=O)c1ccc(Cl)cc1)c1ccccc1 | 0.329 | -0.558 | 0.106 | -0.243 | 0.191 | -0.223 | -0.358 | 0.909 (inactive) | -0.0037 | 0.0251
20 | Cc1ccc(F)cc1S(=O)(=O)N[C@@H]1CCN(Cc2ccc3[nH]ccc3c2)C1 | -0.0434 | 0.216 | -0.0717 | 0.652 | 0.523 | 0.91 | 0.563 | -3.16 (inactive) | 0.356 | -0.134
21 | CCOC(=O)C1=CC[C@@H](c2ccccc2)N(S(=O)(=O)C[Si](C)(C)C)[C@H]1c1ccccc1 | -0.267 | 0.505 | -0.0181 | 0.389 | 1.25 | 0.652 | 0.924 | -2.47 (inactive) | 1.25 | -0.123
22 | CCC[C@@H]1C=C(C(=O)OCC)[C@H](c2ccccc2)N1S(=O)(=O)c1ccc(C)cc1 | 0.483 | 0.379 | 0.137 | 0.88 | 1.66 | 1.09 | 1.06 | -1.56 (inactive) | 1.2 | -0.105
23 | O=C(NCCO)C1=C[C@H](Oc2ccccc2I)[C@@H](O)[C@H](NCc2ccc(F)cc2)C1 | 0.175 | 0.917 | -0.145 | 1.38 | -0.627 | -0.835 | -1.68 | -0.766 (inactive) | -0.459 | 0.0722
24 | C=CCC(OC(C)=O)[C@@H]1[C@@H](N(Cc2ccc(-c3ccccc3)cc2)C(=O)c2ccc(-c3ccccc3)cc2)c2cc(OCCCO)ccc2N1C(=O)c1ccc2ccccc2n1 (stereo not given in full) | 0.0997 | 0.185 | -0.0945 | 0.0767 | -0.332 | 0.211 | -0.359 | -0.0161 (inactive) | 0.212 | 0.347
25 | C/C=C/CN(C(=O)C#Cc1ccccc1)[C@H](CO[Si](C)(C)C(C)(C)C)c1ccccc1 | 0.15 | 0.183 | -0.237 | -0.77 | -1.58 | -0.339 | -0.164 | -3.24 (inactive) | -0.967 | -0.435
26 | CCCC[C@@H](O)C1=C(COC)Cn2c(=O)n(-c3ccccc3)c(=O)n2[C@H]1CO | -0.306 | -0.191 | -0.226 | 0.13 | -0.167 | -0.43 | -0.336 | -1.12 (inactive) | -0.292 | -0.236
27 | COCCOC(=O)N1C(=O)[C@@]2(c3cc(C#CC4(O)CCCCCC4)ccc31)[C@H](C(=O)NC[C@H](O)c1ccccc1)[C@H]1C(=O)O[C@H](c3ccccc3)[C@H](c3ccccc3)N1[C@@H]2c1ccc(O)cc1 | -0.0443 | 0.224 | -0.0193 | 1 | 0.496 | 0.802 | 1.28 | -0.0865 (inactive) | 0.153 | 0.176
28 | C=CCC(OC(C)=O)[C@@H]1[C@@H](N(Cc2ccc(-c3cccc(C(F)(F)F)c3)o2)C(=O)Cc2ccc(OC)cc2)c2cc(OCCCO)ccc2N1C(=O)c1ccc2ccccc2n1 (stereo not given in full) | 0.0523 | -0.0913 | -0.0922 | 0.745 | -0.485 | -0.249 | -0.433 | 0.312 (inactive) | 0.364 | -0.16
29 | COC(=O)C(CC#Cc1ccc2c(c1)[C@]1(C(=O)N2)[C@H](c2ccc(O)cc2)N2[C@H](c3ccccc3)[C@H](c3ccccc3)OC(=O)[C@H]2[C@@H]1C(=O)N1CCc2cc(OC)c(OC)cc2C1)C(=O)OC | -0.312 | 0.475 | -0.0692 | 0.59 | 1.07 | 0.296 | 1.27 | 1.63 (inactive) | 0.652 | -0.0755
30 | CN1C(=O)C2C=CC(C(O)c3ccc(-c4ccccc4)s3)N(Nc3ccccc3)C2C1=O (stereo not given) | 0.876 | 0.358 | 0.0754 | 0.454 | 1.67 | 1.43 | 1.09 | 0.0583 (inactive) | 1.15 | 0.245
31 | CCOC(=O)C1=CCC(c2cc3ccccc3[nH]2)N(S(=O)(=O)c2ccccc2[N+](=O)[O-])C1 (stereo not given) | -0.191 | 0.0999 | -0.0481 | 0.465 | 1.37 | 1.48 | 0.957 | -2.98 (inactive) | 0.361 | 0.0505
32 | COCCOC(=O)N1C(=O)[C@@]2(c3ccccc31)[C@H](C(N)=O)[C@H]1C(=O)O[C@H](c3ccccc3)[C@H](c3ccccc3)N1[C@@H]2c1ccc(OCCO)cc1 | -0.4 | 1.06 | 0.0445 | 0.257 | 0.995 | 1.59 | 1.21 | 0.341 (inactive) | 0.239 | 0.0854
